Results filed as inconclusive are left out. Active and inactive are the calls of the source. Calls follow the shape of the dose curve; as a rule, active = well fitted inhibition curve with a large enough effect; inconclusive = small, poorly fitted or top-dose-only effect; inactive = flat fitted curve, though single readings scatter.
Key:
Experiment in all cases: qHTS profiling for inhibitors of Plasmodium falciparum proliferation (AID 504749); also: nearly all actives have a fitted effect of over 60% in size
Conditions in all cases: P. falciparum in erythrocytes, SYBR Green DNA, 72 h; series mostly up to 28.7 µM
[1] = test system: CP256
In short: (§1)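 Infected RBCs, 0.3% parasitemia/2.5% Hct final; cpd 72 h, 37 C, 5% CO2; lysis buffer with saponin/triton/SYBR Green I, o/n RT dark; FI 485/535; norm. to artemisinin (0.29 uM) and DMSO.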

[2] = test system: CP260
In short: as §1

[3] = test system: CP262
In short: as §1

[4] = test system: CP265
In short: as §1

[5] = test system: CP266
In short: as §1

[6] = test system: CP268
In short: as §1

[7] = test system: CP269
In short: as §1

[8] = test system: CP286
In short: as §1

[9] = test system: CP291
In short: as §1

[10] = test system: CP297
In short: as §1

[11] = test system: CP305
In short: as §1

[12] = test system: CP315
In short: as §1

[13] = test system: CP325
In short: as §1

[14] = test system: CP329
In short: as §1

[15] = test system: DFO2036
In short: as §1

[16] = test system: DIV14
In short: as §1

[17] = test system: DIV17
In short: as §1

[18] = test system: DIV30
In short: as §1

[19] = test system: FAB9
In short: as §1

[20] = test system: GB4
In short: as §1

[21] = test system: HB3
In short: as §1

[22] = test system: ICS
In short: as §1

[23] = test system: JCK
In short: as §1

[24] = test system: N140
In short: as §1

[25] = test system: P93_24
In short: as §1

[26] = test system: P94_40
In short: as §1

[27] = test system: PAD
In short: as §1

[28] = test system: PC15
In short: as §1

[29] = test system: PC26
In short: as §1

[30] = test system: PC49
In short: as §1

[31] = test system: SC27B
In short: as §1

[32] = test system: TAB109
In short: as §1

[33] = test system: TAB165
In short: as §1

[34] = test system: W2
In short: as §1

Measured: Potency

C[N+]1(C)C2CC[C@H]1CC(OC(=O)[C@@H](CO)c1ccccc1)C2 (some centres undefined)
inactive: all assays above

From PubChem BioAssay (NCATS)
